For 27 compounds, Potency and outcome results are on record in PubChem BioAssay (NCATS).

Records with an inconclusive call do not appear. The list shows a part of the results. Calls of active or inactive are those of the source. Unless noted, the call rests on the fitted dose curve; in most records, active means well fitted curve in the direction sought with a large enough effect; inconclusive means small, poorly fitted or top-dose-only effect, or another doubt; inactive means no such curve, though single readings can be large; an effect the other way counts as inactive or inconclusive.

Assay [1] can be described thus: qHTS for differential inhibitors of proliferation of Plasmodium falciparum line D10 (AID 1877).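 Further: parasites grown with compound for 72 h before DNA staining.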 Further: potency means the concentration at half of the fitted maximal effect. On the technique in general: qHTS replaces the single test concentration by a dilution series.
The nature of assay [2]: qHTS for differential inhibitors of proliferation of Plasmodium falciparum line Dd2 (AID 1882). Further: nearly all actives have a fitted effect of over 65% in size. Further: potency means the concentration at half of the fitted maximal effect. The settings on record: Potency: Plasmodium falciparum Dd2 proliferation inhibition. In short, it runs like this: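 SYBR Green DNA fluorescence (ex 485, em 535 nm) after overnight lysis quantifies parasite growth; compound exposure lasted 72 h at 37 C on infected red cells at 2.5% hematocrit, 0.3% parasitemia (final). Artemisinin 0.29 uM and vehicle wells define normalization.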

A short description of assay [3]: qHTS for differential inhibitors of proliferation of Plasmodium falciparum line W2 (AID 1883).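 Further: parasites grown with compound for 72 h before lysis and staining.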 Further: potency means the concentration at half of the fitted maximal effect. Particulars: Potency: Plasmodium falciparum W2 proliferation inhibition.
Assay [4] is described as follows: qHTS for differential inhibitors of proliferation of Plasmodium falciparum line HB3 (AID 1886).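 Further: parasites grown with compound for 72 h before SYBR Green readout.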 Further: potency means the concentration at half of the fitted maximal effect. Particulars: Potency: Plasmodium falciparum HB3 proliferation inhibition.
Assay [5] can be described thus: qHTS Assay for Modulators of Human Peripheral Myelin Protein 22 (PMP22) Expression/Activity (AID 1967; active means well fitted curve in the direction sought with a large enough effect in the signal ratio; the % refers to the signal ratio). Put shortly: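 Readout is the corrected green/red luminescence ratio after 24 h compound exposure, normalised to untreated cells (0%). Engineered MSC80 mouse Schwann cells express green luciferase from the mouse Pmp22 promoter and red luciferase from EF-alpha as internal control.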

Assay [6] addresses Ferritin light chain (Equus caballus) (UniProt P02791). The assay is described as follows: qHTS Validation Assay for Identification of Novel General Anesthetics (AID 2323). Further: series mostly up to about 77 µM. Put shortly: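 Competitive displacement of the profluorescent anesthetic 1-AMA (50% saturated, PBS) from 10 uM apoferritin, 10 min, room temperature. Activity is normalized 380/535 nm fluorescence; concentration-response fitted with a four-parameter Hill equation.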

Assay [7] deals with ATP-dependent DNA helicase Q1 (Homo sapiens) (UniProt P46063). Description: qHTS Validation Assay for Inhibitors of RecQ-Like Dna Helicase 1 (RECQ1) (AID 2353). In short, it runs like this:
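RECQ1T1 50 nM; forked duplex (20 bp + 30-nt ss tails) 200 nM, ATP 2 mM final; pH 8.0, 2 mM MgCl2, 2.5 ug/ml poly(dI-dC); 15 min compound preincubation; discontinuous kinetic read over 2 h at RT.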

The target in assay [8] is RecQ-like DNA helicase BLM (Homo sapiens) (UniProt P54132). Description: qHTS Validation Assay for Inhibitors of Bloom's syndrome helicase (BLM) (AID 2364). In short, it runs like this: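 Forked 20-bp duplex substrate (200 nM, TAMRA/BHQ-2) plus 2 mM ATP added after 15 min compound preincubation with 50 nM enzyme, pH 8.0, poly(dI-dC) 2.5 ug/ml. Strand separation followed by fluorescence (525/598 nm) over 2 h, normalized to enzyme-free and DMSO controls.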
RecQ-like DNA helicase BLM (Homo sapiens), sequence (P54132 whole entry, looked up): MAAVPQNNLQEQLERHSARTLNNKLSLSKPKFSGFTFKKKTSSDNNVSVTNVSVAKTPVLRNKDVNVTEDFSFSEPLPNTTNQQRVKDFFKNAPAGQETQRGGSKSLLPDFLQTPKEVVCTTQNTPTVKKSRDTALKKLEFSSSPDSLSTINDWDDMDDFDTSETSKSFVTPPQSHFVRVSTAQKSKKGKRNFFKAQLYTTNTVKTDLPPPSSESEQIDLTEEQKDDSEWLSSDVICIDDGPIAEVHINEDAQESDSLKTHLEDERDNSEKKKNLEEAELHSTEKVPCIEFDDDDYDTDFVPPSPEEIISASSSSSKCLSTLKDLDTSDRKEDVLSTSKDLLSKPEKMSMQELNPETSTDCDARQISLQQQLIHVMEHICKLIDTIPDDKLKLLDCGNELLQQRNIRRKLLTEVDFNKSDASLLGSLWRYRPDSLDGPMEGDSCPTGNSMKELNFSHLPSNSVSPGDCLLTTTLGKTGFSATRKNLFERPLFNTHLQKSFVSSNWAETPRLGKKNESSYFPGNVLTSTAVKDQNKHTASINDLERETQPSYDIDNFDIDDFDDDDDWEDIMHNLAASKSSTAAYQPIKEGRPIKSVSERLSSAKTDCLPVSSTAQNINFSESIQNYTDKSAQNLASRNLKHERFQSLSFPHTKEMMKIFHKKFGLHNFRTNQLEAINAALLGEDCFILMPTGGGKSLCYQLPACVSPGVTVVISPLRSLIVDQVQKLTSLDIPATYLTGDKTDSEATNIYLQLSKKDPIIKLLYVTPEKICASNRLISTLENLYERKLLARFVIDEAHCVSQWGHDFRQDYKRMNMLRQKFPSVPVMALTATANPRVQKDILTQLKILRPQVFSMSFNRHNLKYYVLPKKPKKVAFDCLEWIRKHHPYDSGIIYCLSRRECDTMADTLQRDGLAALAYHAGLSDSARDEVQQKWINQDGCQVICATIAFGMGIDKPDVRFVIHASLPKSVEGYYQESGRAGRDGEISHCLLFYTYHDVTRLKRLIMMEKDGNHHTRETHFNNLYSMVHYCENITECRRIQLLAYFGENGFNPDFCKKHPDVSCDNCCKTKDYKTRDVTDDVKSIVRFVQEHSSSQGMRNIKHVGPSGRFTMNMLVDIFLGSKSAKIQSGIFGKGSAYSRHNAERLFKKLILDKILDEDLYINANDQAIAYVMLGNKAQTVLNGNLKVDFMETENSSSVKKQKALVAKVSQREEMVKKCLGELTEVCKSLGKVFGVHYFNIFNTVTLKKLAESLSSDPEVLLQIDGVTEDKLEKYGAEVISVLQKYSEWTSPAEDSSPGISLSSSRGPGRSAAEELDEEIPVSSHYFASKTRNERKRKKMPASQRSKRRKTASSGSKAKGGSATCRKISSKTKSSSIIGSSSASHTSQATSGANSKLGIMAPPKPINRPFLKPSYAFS

In assay [9] the target is Endonuclease 4 (Escherichia coli (strain K12)) (UniProt P0A6C1). The assay is described as follows: Counterscreen for APE1 Inhibitors: qHTS Assay for Inhibitors of Endonuclease IV (AID 2565). The text has this:
Assay Provider: David M. Wilson, III, National Institute on Aging, NIH
Screening Center PI: Austin, C.P.
Screening Center: NIH Chemical Genomics Center [NCGC]
Escherichia coli endonuclease IV (Endo IV) is the key member of the AP endonuclease superfamily that catalyzes the cleavage of damaged DNA backbone immediately 5' of an AP site. E. coli EndoIV has the same functional activities as human APE1 but has no sequence or structural homology to the human protein. Herein, we utilize E. coli EndoIV to counter screen compound libraries as part of a high-throughput campaign for APE1 inhibitor identification. […]
Inhibition of APE1 activity was screened by utilizing double-stranded short substrate containing tetrahydrofuran (THF) abasic site labeled with rhodamine-type fluorophore (TAMRA) at the 5'-end and with non-fluorescent Black Hole Quencher-2 (BHQ-2) at the opposing 3'-end. An increase in the fluorescence intensity due to incision of the abasic site by APE1 was used to measure the enzyme activity. […]
Three uL of enzyme were dispensed to 1536-well Greiner black solid bottom plates. […] The plates were immediately transferred into ViewLux High-throughput CCD imager (Perkin-Elmer) in order to measure the reaction progress in kinetic mode (three reads every 60 seconds) using 525 nm excitation and 598 nm emission fluorescence protocol. […]

Ferritin light chain (Equus caballus), sequence (P02791 2-175 limits assumed): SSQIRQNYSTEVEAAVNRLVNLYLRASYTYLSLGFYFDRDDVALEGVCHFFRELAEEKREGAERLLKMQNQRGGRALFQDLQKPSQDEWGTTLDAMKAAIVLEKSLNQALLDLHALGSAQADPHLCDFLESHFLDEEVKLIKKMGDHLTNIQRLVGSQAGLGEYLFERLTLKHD
ATP-dependent DNA helicase Q1 (Homo sapiens), sequence (P46063 whole entry, looked up): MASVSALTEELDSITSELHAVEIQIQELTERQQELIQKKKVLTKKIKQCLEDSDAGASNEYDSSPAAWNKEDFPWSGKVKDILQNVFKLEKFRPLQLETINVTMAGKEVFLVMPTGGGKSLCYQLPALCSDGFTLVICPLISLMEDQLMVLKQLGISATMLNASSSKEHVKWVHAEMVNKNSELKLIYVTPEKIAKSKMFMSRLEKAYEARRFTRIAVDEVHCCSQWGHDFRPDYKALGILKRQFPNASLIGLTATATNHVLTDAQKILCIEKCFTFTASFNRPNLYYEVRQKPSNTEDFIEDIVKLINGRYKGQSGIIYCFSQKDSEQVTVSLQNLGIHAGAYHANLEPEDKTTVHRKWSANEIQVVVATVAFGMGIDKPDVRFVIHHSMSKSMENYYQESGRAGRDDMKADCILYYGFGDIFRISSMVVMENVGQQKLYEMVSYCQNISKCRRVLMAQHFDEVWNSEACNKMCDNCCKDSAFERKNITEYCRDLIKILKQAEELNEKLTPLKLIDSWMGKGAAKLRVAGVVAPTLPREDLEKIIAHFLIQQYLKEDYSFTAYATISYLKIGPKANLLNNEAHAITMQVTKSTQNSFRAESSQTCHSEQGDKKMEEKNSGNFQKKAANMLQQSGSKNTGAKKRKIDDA

With `O=C(O)CCC(=O)N1CCCC1C(=O)O` (stereo not drawn), the Potency result in [1], in [2], in assay [3], in assay [4], in assay [6] and in assay [7] was “inactive” in each case. Besides, the call in assay [5] was inactive.
Consider `Cc1nc(N=Nc2ccc(S(=O)(=O)O)cc2S(=O)(=O)O)c(COP(=O)(O)O)c(C=O)c1O`, for which the Potency result in assay [1], in assay [2], in assay [3], in [4], in [6] and in assay [7] was “inactive” throughout. Also, in [8], the Potency entry was “inactive”. Moreover, the call in [5] was inactive.
Turning to `O=[N+]([O-])c1cccc2c(Br)[nH]nc12`, the Potency entry in assay [1], in assay [2], in assay [3], in assay [4], in assay [6] and in assay [7] was “inactive” each time. Moreover, the compound was classed as inactive in assay [5].
For the compound `O=C(O)c1cc(=O)cc(C(=O)O)[nH]1`, the Potency entry in assay [1], in [2], in assay [3], in assay [4], in assay [6] and in assay [7] was “inactive” each time. In addition, in assay [5], the compound was called inactive.
For the compound `NC1CONC1=O` (stereo not drawn), the Potency entry in assay [1], in assay [2], in assay [3], in [4], in assay [6] and in assay [7] was “inactive” in each case. In [5], the compound was called inactive.
With `NC/C=C\C(=O)O`, the Potency entry in assay [1], in assay [2], in assay [3], in assay [4], in assay [6] and in assay [7] was “inactive” each time. Further, the outcome in assay [5] was inactive.
Consider `O=C(O)C1=CCCNC1`, for which the Potency result in assay [1], in assay [2], in assay [3], in assay [4], in assay [6] and in [7] was “inactive” throughout. The call in assay [5] was inactive.
Take `COc1cc(CC(=O)O)ccc1O`: the Potency entry in [1], in assay [2], in [3], in assay [4], in [6] and in assay [7] was “inactive” each time. Besides, the Potency entry in assay [8] was “inactive”. In addition, the call in [5] was inactive.
Take `NCC(O)(CS(=O)(=O)O)c1ccc(Cl)cc1` (stereo not drawn): the Potency result in [1], in assay [2], in assay [3], in [4], in assay [6] and in assay [7] was “inactive” in each case. The call in assay [5] was inactive.
With `O=C(O)/C=C/c1cnc[nH]1`, the Potency result in assay [1], in assay [2], in assay [3], in [4], in assay [6] and in [7] was “inactive” each time. Moreover, in assay [5], the compound was classed as inactive.
For `NC(Cc1cccc(-c2ccccc2CP(=O)(O)O)c1)C(=O)O` (stereo not drawn), the Potency result in [1], in assay [2], in [3], in [4], in assay [6] and in assay [7] was “inactive” throughout. The Potency entry in [8] is “inactive”. Besides, the result in assay [5] was inactive.
For the compound `N[C@H]1CONC1=O`, the Potency entry in assay [1], in assay [2], in assay [3], in [4], in [6] and in [7] was “inactive” in each case.
Regarding `CC(C)C[C@H](NC(=O)[C@H](O)[C@H](N)Cc1ccccc1)C(=O)O`, the Potency entry in assay [1], in assay [2], in assay [3], in assay [4], in assay [6] and in assay [7] was “inactive” in each case.
Take `CC(=O)/C(C)=N/O`: the Potency entry in assay [1], in assay [2], in assay [3], in assay [4], in assay [6] and in assay [7] was “inactive” each time.
With `NC(=O)CC[C@H](N)C(=O)O`, the Potency entry in assay [1], in assay [2], in [3], in [4], in assay [6] and in assay [7] was “inactive” each time.
Turning to `CCN1C(=O)C=CC1=O`, the Potency entry in [1], in assay [2], in assay [3], in assay [4], in assay [6] and in [7] was “inactive” in each case.
`COc1ccc(CCN(C)CCc2ccc(OC)c(OC)c2)cc1OC`: the Potency result in assay [1], in [2], in [4], in [6] and in assay [7] was “inactive” each time. In assay [3], the Potency was 14.1 µM (active).
Consider `C#CCn1c(=O)c2c(ncn2C)n(C)c1=O`, for which the Potency result in assay [1], in assay [2], in assay [3], in assay [4], in assay [6] and in [7] was “inactive” throughout.
Turning to `N[C@H](C(=O)O)[C@H](O)C(=O)O`, the Potency result in assay [1], in [2], in assay [3], in [4], in [6] and in [7] was “inactive” each time.
With `O=C(O)C1=CCCN(CCON=C(c2ccccc2)c2ccccc2)C1`, the Potency result in assay [1], in assay [2], in assay [4], in assay [6] and in assay [7] was “inactive” in each case. For the same compound, the Potency in assay [3] is 5.62 µM (active).
Consider `CC(C)C[C@H](NC(=O)C1OC1C(=O)O)C(=O)NCCCCN=C(N)N` (stereo partly drawn), for which the Potency is 3.55 µM (active) in assay [1], 6.31 µM (active) in [2], 2.51 µM (active) in assay [3] and 2.51 µM (active) in assay [4]. In addition, the Potency entry in assay [6] and in assay [7] was “inactive” throughout.
With `Cc1nc(N=Nc2ccc(C(=O)O)cc2)c(COP(=O)(O)O)c(C=O)c1O`, the Potency result in [1], in [2], in assay [3], in [4], in assay [6] and in assay [7] was “inactive” in each case.
Regarding `NC1CCN(O)C1=O` (stereo not drawn), the Potency result in [1], in [2], in assay [3], in [4], in assay [7] and in [8] was “inactive” in each case. In addition, the compound was called inactive in [5] and in [9].
As to `O=c1cc(O)cc(/C=C/c2ccc(O)c(O)c2)o1`, the Potency in [1], in [3] and in assay [4] was 11.2 µM (active) throughout. Moreover, the Potency result in assay [2], in assay [6] and in assay [7] was “inactive” throughout.
For `O=[N+]([O-])c1cccc2cn[nH]c12`, the Potency entry in [1], in assay [2], in assay [3], in assay [4], in [6] and in [7] was “inactive” in each case.
For `N[C@@H](CCC(=O)N[C@H](CSN=O)C(=O)NCC(=O)O)C(=O)O`, the Potency result in assay [1], in [2], in assay [3], in assay [4], in assay [6] and in assay [7] was “inactive” throughout.
As for `CC1CCN=C(N)S1` (stereo not drawn), the Potency entry in [1], in [2], in assay [4], in assay [6] and in assay [7] was “inactive” each time. Moreover, in assay [3], the Potency is 11.2 µM (active).
